# BAZ2B inh – blocks human BAZ2B. Q9UIF8. AlphaScreen BAZ2B-H3K14Ac peptide displacement. Potency, µM (series often up to 114 µM), inactives show top-dose activity change, negative = inhibition, usual class: inhibitors. hit rate 4.4% among 360,000; further: on the % scale 0 is the no-effect control and ±100 the full control effect; nearly all actives have a fitted effect of over 60% in size
# Target sequence (Q9UIF8 whole entry, looked up): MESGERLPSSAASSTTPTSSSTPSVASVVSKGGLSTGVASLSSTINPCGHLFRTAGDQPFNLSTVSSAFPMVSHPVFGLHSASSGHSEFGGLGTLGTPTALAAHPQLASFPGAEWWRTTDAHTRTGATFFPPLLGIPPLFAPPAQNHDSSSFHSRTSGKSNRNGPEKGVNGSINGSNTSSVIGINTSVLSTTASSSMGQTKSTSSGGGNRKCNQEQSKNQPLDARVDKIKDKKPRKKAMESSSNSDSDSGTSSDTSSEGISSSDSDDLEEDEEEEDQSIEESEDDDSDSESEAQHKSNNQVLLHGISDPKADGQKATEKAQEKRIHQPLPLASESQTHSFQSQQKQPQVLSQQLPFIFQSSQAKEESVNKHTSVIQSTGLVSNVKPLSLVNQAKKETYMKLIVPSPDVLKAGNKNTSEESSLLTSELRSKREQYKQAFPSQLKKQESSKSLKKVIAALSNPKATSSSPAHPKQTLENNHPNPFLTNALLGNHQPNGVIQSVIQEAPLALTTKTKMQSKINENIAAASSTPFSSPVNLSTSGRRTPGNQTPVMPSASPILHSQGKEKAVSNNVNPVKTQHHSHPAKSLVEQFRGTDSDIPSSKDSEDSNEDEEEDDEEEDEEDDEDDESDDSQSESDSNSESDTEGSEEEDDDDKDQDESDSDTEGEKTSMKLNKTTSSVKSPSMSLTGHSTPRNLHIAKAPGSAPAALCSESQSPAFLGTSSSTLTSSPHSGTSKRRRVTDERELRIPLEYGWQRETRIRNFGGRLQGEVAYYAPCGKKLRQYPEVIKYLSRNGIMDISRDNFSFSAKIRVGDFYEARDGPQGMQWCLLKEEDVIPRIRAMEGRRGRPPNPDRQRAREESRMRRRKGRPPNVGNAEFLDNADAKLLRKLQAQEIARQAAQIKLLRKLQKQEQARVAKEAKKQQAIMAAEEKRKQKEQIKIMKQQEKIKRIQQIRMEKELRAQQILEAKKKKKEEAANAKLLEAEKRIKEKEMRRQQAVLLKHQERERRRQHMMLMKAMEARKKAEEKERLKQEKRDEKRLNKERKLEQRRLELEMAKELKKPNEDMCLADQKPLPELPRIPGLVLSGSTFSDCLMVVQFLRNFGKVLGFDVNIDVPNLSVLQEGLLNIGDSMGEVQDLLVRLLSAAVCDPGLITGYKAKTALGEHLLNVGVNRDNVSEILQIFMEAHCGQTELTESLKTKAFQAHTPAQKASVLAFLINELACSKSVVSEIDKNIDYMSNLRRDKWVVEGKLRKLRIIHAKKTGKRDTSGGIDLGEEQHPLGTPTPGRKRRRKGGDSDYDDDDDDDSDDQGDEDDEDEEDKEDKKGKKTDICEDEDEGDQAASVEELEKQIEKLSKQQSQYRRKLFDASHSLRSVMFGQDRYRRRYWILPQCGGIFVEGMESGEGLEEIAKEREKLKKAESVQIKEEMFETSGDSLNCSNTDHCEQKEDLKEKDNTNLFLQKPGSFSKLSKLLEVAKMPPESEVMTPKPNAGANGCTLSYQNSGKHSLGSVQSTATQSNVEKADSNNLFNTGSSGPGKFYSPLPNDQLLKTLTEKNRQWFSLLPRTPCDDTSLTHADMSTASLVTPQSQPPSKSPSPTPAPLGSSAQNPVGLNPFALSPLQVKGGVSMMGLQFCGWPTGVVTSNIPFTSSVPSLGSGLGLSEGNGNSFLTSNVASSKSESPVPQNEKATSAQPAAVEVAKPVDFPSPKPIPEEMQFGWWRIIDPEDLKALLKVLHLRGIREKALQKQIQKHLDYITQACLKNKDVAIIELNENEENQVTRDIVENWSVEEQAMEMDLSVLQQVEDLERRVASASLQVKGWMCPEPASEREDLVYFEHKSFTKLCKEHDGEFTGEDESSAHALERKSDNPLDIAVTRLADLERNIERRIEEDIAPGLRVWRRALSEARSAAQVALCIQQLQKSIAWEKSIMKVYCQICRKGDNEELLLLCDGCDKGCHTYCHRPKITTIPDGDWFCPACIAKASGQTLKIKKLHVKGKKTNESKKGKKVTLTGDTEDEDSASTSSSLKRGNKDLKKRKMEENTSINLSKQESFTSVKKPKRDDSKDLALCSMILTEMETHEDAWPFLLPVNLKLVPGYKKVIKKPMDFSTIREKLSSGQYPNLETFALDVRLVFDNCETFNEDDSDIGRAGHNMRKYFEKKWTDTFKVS
#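 Complex of BAZ2B and biotin-H3K14Ac (50 nM apiece) forms over 30 min at RT, then faces library compounds up to 110 uM for another 30 min; AlphaScreen beads added, 20 min dark incubation, luminescence read.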
# HP1b binding inh – inhibitors of HP1-beta chromodomain binding to methylated histone tails; P83916; AlphaScreen HP1-beta / biotin-H3K9me3 peptide binding; Potency, µM (highest dose often 114 µM), for inactives: at the top dose activity change, negative = inhibition, most hits filed as inhibitors; hit rate 0.56% among 390,000; AID 540317; further: nearly all actives have a fitted effect of over 70% in size
#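 HP1-beta protein (50 nM final) preincubated 30 min at room temperature with biotinylated H3(1-18)K9me3 peptide (50 nM) in PBS pH 7.4, 0.01% Tween-20, then compound added for 30 min. AlphaScreen streptavidin donor/nickel chelate acceptor beads (10 ug/mL final), 30 min dark, luminescence read.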
# JMJD2A Tudor – blocks the human JMJD2A Tudor domain | AlphaScreen JMJD2A-Tudor / H3K4me3 peptide binding | O75164 | hit rate 4.4% among 390,000 | Potency, µM (highest dose often 114 µM), without a hit: at the top dose activity change, negative = inhibition, hits mostly inhibitors | AID 504339; further: on the % scale 0 is the no-effect control and ±100 the full control effect; nearly all actives have a fitted effect of over 50% in size
# 12-LOX inh – ALOX12 (human) lipoxygenase inhibition. Potency, µM (highest dose often 108 µM), for inactives: top-dose activity change, negative = inhibition, actives largely listed as inhibitors. P18054. hit rate 1.1% among 580,000. purified 12hLO, xylenol orange hydroperoxide absorbance; further: on the % scale 0 is the no-effect control and ±100 the full control effect
#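 Hydroperoxide product was detected by ferrous iron/xylenol orange as the 573 to 405 nm absorbance ratio. Arachidonic acid at 40 uM (final) was turned over for 30 min at room temperature by 150 nM human 12hLO, pH 7.0 Hepes buffer, after 15 min compound preincubation.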
# G9a inh – blocks human histone lysine methyltransferase G9a | Potency, µM (top dose mostly 102 µM), without a hit: at the highest dose activity, negative = inhibition, most hits filed as inhibitors | G9a H3K9 monomethylation, AlphaScreen, 2 h | Q96KQ7 | hit rate 8.8% among 350,000; further: on the % scale 0 is the no-effect control and ±100 the full control effect; nearly all actives have a fitted effect of over 75% in size
#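 Using a bead-based AlphaScreen, monomethylated H3K9 product from 2 h room-temperature reactions (G9a 20 nM, peptide 500 nM, SAM 20 uM) was detected with 0.5 ug/mL rabbit anti-H3K9me1 antibody.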
# PLK1 PBD block – inhibitors of human PLK1 polo-box domain binding. P53350. Plk1 PBD binding of FITC phosphopeptide, fluorescence polarization. Potency, µM, for the others: max response, negative = inhibition, hits mostly inhibitors. hit rate 2.8% among 360,000; further: series mostly up to about 57 µM; on the % scale 0 is the no-effect control and ±100 the full control effect; nearly all actives have a fitted effect of over 65% in size
# * marks the source's active call; other numbers are inactive results; ? = inconclusive; . = not tested or not shown; ! = a repeat was not active; [ ] = dose if it differs, or a comment. Rows were chosen to be rich in hits. Some 9% of all compounds tested hit in one or more screens of this group. The call rests on the fitted dose curve; in most records, active means well fitted curve in the direction sought with a large enough effect; inconclusive means small, poorly fitted or top-dose-only effect, or another doubt; inactive means no such curve, though single readings can be large; an effect the other way counts as inactive or inconclusive. Potency means the concentration at half of the fitted maximal effect.
SMILES,BAZ2B inh,HP1b binding inh,JMJD2A Tudor,12-LOX inh,G9a inh,PLK1 PBD block
CCSC1=C(C#N)C(c2ccc(C)o2)CC(=O)N1 (stereo not given),-11%,20%,-21%,-3%,12%[12.7 µM],-5%
CN(C)c1nc(NCc2ccccc2)nc(N/N=C/c2cccc(Br)c2)n1,-39%,?,?,-17%,0%,12µM*
Cc1cccc(C)c1OCC(=O)OC/C(O)=C(\C#N)c1nc2ccccc2[nH]1,-3%,21%,-8%,-4%,?,-13%
COc1ccccc1-c1sc2cc3c(cc2c1C#Cc1cncn1C)OCO3,.,-29%,20µM*,-4%,.,-6%
Cc1ccc(NC(=O)CN2C(=O)S/C(=C\c3cc(Cl)c(OCC(=O)O)c(Cl)c3)C2=O)cc1,40µM*,20µM*,45µM*,0%,40µM*,24µM*
Oc1cccc(Nc2nc(-c3ccccc3)nc3ccccc23)c1,0%,20%,-16%,40µM*!,-30%[59 µM],-4%
O=C(Nc1cccc(S(=O)(=O)C(F)(F)F)c1)[C@@H]1O[C@H](CO)[C@@H](O)[C@H]1O,.,.,.,-1%,.,-14%
Cc1ccc2nsnc2c1NC(=S)NC(=O)c1ccco1,-27%,-5%,-28%,?,3.2µM*,?
COc1ccc(-n2nc3c(c2NC(=O)COc2ccccc2)CS(=O)(=O)C3)cc1,-13%,18%,-3%,28%,17%,-8%
COc1ccc(C(C)=O)cc1CN1C(=O)C(C)ON=C1c1ncccc1C (stereo not given),.,.,.,7%,.,1%
Nc1nc(-c2ccco2)nn1C(=O)c1ccccc1Cl,-22%,0%,-23%,2%,?,-11%
c1ccc(COc2ccc(OCCN3CCCC3)cc2)cc1,-12%,1%,?,-4%,?,-16%
Cc1ccc(NC(=O)CN2C(=O)S/C(=C\c3cc(C)n(-c4ccc(C(=O)O)cc4)c3C)C2=O)cc1,50µM*,2%,?,?,.,27µM*
COc1cc(CNc2ccc(N3CCOCC3)cc2)cc(Br)c1OC,40µM*,?,40µM*,?,18µM*,-14%
Cc1ccc(-n2ncc3c(N(CCO)Cc4ccccc4)ncnc32)cc1,2%,52%,-7%,-2%,1%[59 µM],.
CC(=O)C1=C(O)C(=O)N(c2ccc(O)cc2)C1c1ccc(Cl)cc1 (stereo not given),-19%,11%,-25%,?,71µM*,-17%
CCC(=O)N(Cc1ccco1)Cc1cc2cccc(C)c2n2nnnc12,-16%,33%,-12%,-3%,11%,-1%
CCN(CC)c1ccc(NC2=C(Cl)C(=O)c3ccccc3C2=O)cc1,2.2µM*,4µM*,2.5µM*,.,1.8µM*,-9%
CC(=O)Nc1nc(=O)c2ccccc2s1,4%,16%,-28%,?,22µM*,-23%
OCCNc1nc(Nc2ccccc2)nc2ccccc12,4%,18%,-31%,-120%,?,-2%
CC1CCc2c(C(=O)NCc3ccco3)csc2C1 (stereo not given),-37%,22%,-6%,-11%,56µM*,-14%
CC(C)CNC(=O)N1CCCCCCNC(=O)[C@@H]2CCC[C@@H]21,.,.,.,35%,.,.
CCc1noc(-c2cccn3c(CNC(=O)c4cc(F)ccc4F)nnc23)n1,.,.,.,72%,.,.
Fc1cccc(CN2CCC(Cc3nc(-c4ccccc4)n[nH]3)C2)c1 (stereo not given),.,.,.,57%,.,.
CCN(CC)C(=O)CC(c1ccc2c(c1)OCO2)c1c(OC)cc(OC)c2ccc(=O)oc12 (stereo not given),-35%,4%,-34%,-18%,-3%[59 µM],-7%
C(=N\N=C\c1ccccc1)/c1ccccc1,1%,56%,12%,-7%,76%,-14%
Cc1cc(C(=O)COC(=O)C2=COCCO2)c(C)n1-c1ccc2c(c1)OCO2,50µM*,9%,-24%[57.1 µM],0%,?,-19%
